Test [1] can be described thus: NCI Yeast Anticancer Drug Screen. Data for the rad50 strain (AID 155).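 Further: 0% = growth of vehicle-only cultures of the same strain.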 The conditions noted are these: S. cerevisiae rad50 strain growth inhibition, stronger effect = higher value. The procedure, abridged:
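Yeast carrying a defined DNA repair defect were exposed to test compounds, and growth was compared with vehicle-treated controls to give percent inhibition.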

The nature of test [2]: NCI Yeast Anticancer Drug Screen. Data for the mec2-1 strain (AID 157). The conditions noted are these: S. cerevisiae mec2-1 strain, stronger effect = higher value. The method in brief:
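Test agents were screened against the mec2-1 yeast strain, with defined DNA repair or cell cycle alteration. Growth was scored as inhibition against vehicle-only controls.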

Test [3] is described as follows: NCI Yeast Anticancer Drug Screen. Data for the sgs1 mgt1 strain (AID 161).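 Further: 0% = growth of cultures given vehicle only.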 As to conditions: S. cerevisiae sgs1 mgt1 strain, stronger effect = higher value. The method in brief: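 Read-out: growth inhibition vs vehicle controls. Cells: mutant yeast strain deficient in DNA damage repair.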
Test [4] can be described thus: NCI Yeast Anticancer Drug Screen. Data for the cln2 rad14 strain (AID 165).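 Further: 0% = growth equal to vehicle treated cultures.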 The conditions noted are these: S. cerevisiae cln2 rad14 strain, stronger effect = higher value. The procedure, abridged:
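Growth of compound-exposed yeast (cln2 rad14 genotype) measured and expressed as inhibition relative to vehicle.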

Test [5] in a line: NCI Yeast Anticancer Drug Screen. Data for the bub3 strain (AID 167). As to conditions: S. cerevisiae bub3 mutant strain, stronger effect = higher value. The procedure, abridged: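 Compounds were applied to a genetically altered yeast strain carrying a cell-cycle control defect. Growth inhibition was scored against vehicle-treated controls.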
Test [6] can be described thus: NCI Yeast Anticancer Drug Screen. Data for the mlh1 rad18 strain (AID 175). As to conditions: S. cerevisiae mlh1 rad18 strain growth inhibition, stronger effect = higher value. The method in brief: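 In this whole-cell yeast screen, a strain with altered DNA damage repair is challenged with compound, and its growth is measured against matched vehicle-treated controls.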
Setting [7] is: at 5.0 µM (retest, dose inferred, filed as 0.5).
Where [8] appears, read: at 50.0 µM (retest, dose inferred, filed as 5.0).

About 79,000 compounds went through this panel and 15% of them were active in at least one assay; those are over-represented in the sample as a whole. Values without a mark were called inactive. The source made the active and inactive calls. No stated cut-off is given here; in the data, active means growth inhibition above about 70%; inactive means the rest.

For the molecule `CCOc1nc(N)nc(C)c1N=Nc1ccc(Br)cc1`, the growth inhibition in test [1] (setting [7]) was 9%; in test [1] (setting [8]), 90% (active); in test [1] (at 50.0 µM) it was 70.2% (active); in test [2] (setting [7]) it was 0%; in test [2] (setting [8]), 32%; in test [2] (at 50.0 µM), 2.6%. Besides, the growth inhibition was 4% in test [3] (setting [7]); 72% (active) in test [3] (setting [8]); 22.2% in test [3] (at 50.0 µM); 4% in test [4] (setting [7]); 30% in test [4] (setting [8]); -9.65% in test [4] (at 50.0 µM). Besides, the growth inhibition was 4% in test [5] (setting [7]); 88% (active) in test [5] (setting [8]); 75.9% (active) in test [5] (at 50.0 µM); 17% in test [6] (setting [7]); 98% (active) in test [6] (setting [8]); 35.1% in test [6] (at 50.0 µM).
`C(=C\N1CCCCC1)/c1nnnn1-c1ccccc1`: the growth inhibition is -23% in test [1] (setting [7]); 6% in test [1] (setting [8]); 34.5% in test [1] (at 50.0 µM); -18% in test [2] (setting [7]); -21% in test [2] (setting [8]); 54.1% in test [2] (at 50.0 µM). The growth inhibition in test [3] (setting [7]) was -31%; in test [3] (setting [8]), -18%; in test [3] (at 50.0 µM) it was 71.9% (active); in test [4] (setting [7]) it was -17%; in test [4] (setting [8]), -22%; in test [4] (at 50.0 µM), 11.8%. Also, the growth inhibition is -29% in test [5] (setting [7]); -31% in test [5] (setting [8]); 54.6% in test [5] (at 50.0 µM); -4% in test [6] (setting [7]); 1% in test [6] (setting [8]); 72.7% (active) in test [6] (at 50.0 µM).
For the molecule `COc1cc(C2c3cc4c(cc3[C@@H](OCCN)[C@H]3COC(=O)C23)OCO4)cc(OC)c1O` (stereo not given in full), the growth inhibition was 47% in test [1] (setting [7]); 93% (active) in test [1] (setting [8]); 52.2% in test [1] (at 50.0 µM); 11% in test [2] (setting [7]); 55% in test [2] (setting [8]); 77.2% (active) in test [2] (at 50.0 µM). Besides, the growth inhibition in test [3] (setting [7]) was 29%; in test [3] (setting [8]) it was 63%; in test [3] (at 50.0 µM), 69.5%; in test [4] (setting [7]), 29%; in test [4] (setting [8]), 28%; in test [4] (at 50.0 µM), 49.6%. The growth inhibition in test [6] (setting [7]) is 19%; in test [6] (setting [8]), 68%; in test [6] (at 50.0 µM), 80.7% (active).
Regarding `Nc1ccc(C(=O)N/C(=C\C=C\c2ccco2)c2nc3c4c(ccc3[nH]2)C(=O)c2ccccc2C4=O)cc1`, the growth inhibition in test [1] (setting [7]) was 23%; in test [1] (setting [8]), 75% (active); in test [1] (at 50.0 µM), 90.8% (active); in test [2] (setting [7]) it was 1%; in test [2] (setting [8]), 28%; in test [2] (at 50.0 µM) it was 62.1%. The growth inhibition is 3% in test [3] (setting [7]); 35% in test [3] (setting [8]); 74.8% (active) in test [3] (at 50.0 µM); 0% in test [4] (setting [7]); 9% in test [4] (setting [8]); 44.7% in test [4] (at 50.0 µM). For the same molecule, the growth inhibition in test [5] (setting [7]) was 2%; in test [5] (setting [8]) it was 22%; in test [5] (at 50.0 µM), 31.9%; in test [6] (setting [7]) it was 10%; in test [6] (setting [8]), 12%; in test [6] (at 50.0 µM), 90.5% (active).
For `CCCCCCCCCCCCOP(=O)(N1CC1(C)C)N1CC1(C)C` (stereo not given), the growth inhibition in test [1] (setting [7]) is 4%; in test [1] (setting [8]), 61%; in test [1] (at 50.0 µM), 72.7% (active); in test [2] (setting [7]) it was 2%; in test [2] (setting [8]), 71% (active); in test [2] (at 50.0 µM), 58.1%. In addition, the growth inhibition in test [3] (setting [7]) was 1%; in test [3] (setting [8]) it was 67%; in test [3] (at 50.0 µM), 82.8% (active); in test [4] (setting [7]) it was 16%; in test [4] (setting [8]), 72% (active); in test [4] (at 50.0 µM), 34.2%. Further, the growth inhibition in test [5] (setting [7]) is 24%; in test [5] (setting [8]), 97% (active); in test [5] (at 50.0 µM) it was 87.3% (active); in test [6] (setting [7]), 4%; in test [6] (setting [8]) it was 87% (active); in test [6] (at 50.0 µM) it was 80.5% (active).
With `O=C(CBr)c1cc(-c2ccc(Cl)cc2)nc2ccccc12`, the growth inhibition in test [1] (setting [7]) was 86% (active); in test [1] (setting [8]) it was 98% (active); in test [1] (at 50.0 µM), 98.9% (active); in test [2] (setting [7]), 95% (active); in test [2] (setting [8]), 99% (active); in test [2] (at 50.0 µM), 99% (active). In addition, the growth inhibition in test [3] (setting [7]) was 100% (active); in test [3] (setting [8]), 99% (active); in test [3] (at 50.0 µM) it was 99% (active); in test [4] (setting [7]), 35%; in test [4] (setting [8]), 98% (active); in test [4] (at 50.0 µM), 98% (active). In addition, the growth inhibition in test [5] (setting [7]) is 95% (active); in test [5] (setting [8]), 99% (active); in test [5] (at 50.0 µM), 98.7% (active); in test [6] (setting [7]) it was 97% (active); in test [6] (setting [8]) it was 98% (active); in test [6] (at 50.0 µM) it was 98.8% (active).

(Values after PubChem BioAssay (NCI).)
